Experimental data as given in PMC7862700, “An all-to-all approach to the identification of sequence-specific readers for epigenetic DNA modifications on cytosine”.

Key:
Test in all cases: DAPPL (digital affinity profiling via proximity ligation, sequencing); 10 mM Tris-HCl pH 7.5, 50 mM NaCl, 1 mM DTT, 4% glycerol, room temperature, 30 min; GST-TFs on glutathione beads, 16-mer random dsDNA library, 0.1% formaldehyde crosslink after washing; high values mean tight binding
Conditions in all cases: protein: recombinant; tags: N-terminal GST; dsDNA, one strand shown
FLI1 = biological target: T1, FLI1 (Homo sapiens, UniProt Q01543 1-452)
T1 sequence: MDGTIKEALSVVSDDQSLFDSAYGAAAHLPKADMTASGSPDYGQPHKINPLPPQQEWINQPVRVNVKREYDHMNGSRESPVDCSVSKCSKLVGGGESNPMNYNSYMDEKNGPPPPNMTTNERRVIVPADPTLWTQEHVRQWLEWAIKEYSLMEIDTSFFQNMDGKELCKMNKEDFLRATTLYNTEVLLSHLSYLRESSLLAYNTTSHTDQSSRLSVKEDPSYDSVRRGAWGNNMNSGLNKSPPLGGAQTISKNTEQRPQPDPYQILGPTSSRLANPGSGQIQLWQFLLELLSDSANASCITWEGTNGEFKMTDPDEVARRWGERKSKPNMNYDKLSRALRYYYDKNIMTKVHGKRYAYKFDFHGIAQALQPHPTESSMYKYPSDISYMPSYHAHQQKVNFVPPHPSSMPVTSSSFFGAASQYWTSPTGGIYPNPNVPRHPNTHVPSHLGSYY
Method in brief: (§1)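 Human transcription factors fused to GST were expressed in yeast, captured on glutathione beads, given DNA barcodes and pooled with a GST-only negative control. Pools were incubated with 200 nmole of a 16-mer random double-stranded DNA library in Tris/NaCl/DTT/glycerol buffer at room temperature for 30 min. They were then washed, crosslinked with 0.1% formaldehyde, proximity-ligated (BsaI/T4 ligase, 1 h, 37 °C), PCR-amplified and sequenced on an Illumina NextSeq500. Binding signal is each 6-mer's read frequency for a factor divided by its frequency for the GST control.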

ELK1 = biological target: T2, ELK1 (Homo sapiens, UniProt P19419 1-428)
T2 sequence: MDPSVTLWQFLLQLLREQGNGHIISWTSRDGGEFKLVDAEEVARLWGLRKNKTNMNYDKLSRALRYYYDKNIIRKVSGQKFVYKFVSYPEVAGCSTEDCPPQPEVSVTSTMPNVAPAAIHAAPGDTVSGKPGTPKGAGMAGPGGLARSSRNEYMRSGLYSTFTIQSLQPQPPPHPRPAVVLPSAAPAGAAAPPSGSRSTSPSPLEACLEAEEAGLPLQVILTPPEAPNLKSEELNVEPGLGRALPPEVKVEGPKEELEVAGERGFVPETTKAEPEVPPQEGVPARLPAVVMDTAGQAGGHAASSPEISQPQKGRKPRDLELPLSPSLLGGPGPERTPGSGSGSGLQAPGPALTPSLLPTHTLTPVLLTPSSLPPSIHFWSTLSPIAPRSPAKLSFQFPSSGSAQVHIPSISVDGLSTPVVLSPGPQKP
Method in brief: as §1

GABPA = biological target: T3, GABPA (Homo sapiens, UniProt Q06546 1-454)
T3 sequence: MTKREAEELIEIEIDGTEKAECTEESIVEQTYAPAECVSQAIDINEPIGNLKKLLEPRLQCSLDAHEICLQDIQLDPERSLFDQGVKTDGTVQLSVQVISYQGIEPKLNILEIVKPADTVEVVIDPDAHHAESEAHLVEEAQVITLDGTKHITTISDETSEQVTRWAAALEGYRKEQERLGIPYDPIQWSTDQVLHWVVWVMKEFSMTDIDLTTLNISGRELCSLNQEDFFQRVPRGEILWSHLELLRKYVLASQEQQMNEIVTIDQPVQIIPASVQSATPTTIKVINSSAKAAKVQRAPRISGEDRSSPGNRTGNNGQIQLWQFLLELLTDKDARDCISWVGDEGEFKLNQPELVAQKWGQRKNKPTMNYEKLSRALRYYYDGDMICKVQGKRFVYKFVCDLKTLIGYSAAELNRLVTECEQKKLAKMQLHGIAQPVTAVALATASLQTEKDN
Method in brief: as §1

ERG = biological target: T4, ERG (Homo sapiens, UniProt P11308 1-479)
T4 sequence: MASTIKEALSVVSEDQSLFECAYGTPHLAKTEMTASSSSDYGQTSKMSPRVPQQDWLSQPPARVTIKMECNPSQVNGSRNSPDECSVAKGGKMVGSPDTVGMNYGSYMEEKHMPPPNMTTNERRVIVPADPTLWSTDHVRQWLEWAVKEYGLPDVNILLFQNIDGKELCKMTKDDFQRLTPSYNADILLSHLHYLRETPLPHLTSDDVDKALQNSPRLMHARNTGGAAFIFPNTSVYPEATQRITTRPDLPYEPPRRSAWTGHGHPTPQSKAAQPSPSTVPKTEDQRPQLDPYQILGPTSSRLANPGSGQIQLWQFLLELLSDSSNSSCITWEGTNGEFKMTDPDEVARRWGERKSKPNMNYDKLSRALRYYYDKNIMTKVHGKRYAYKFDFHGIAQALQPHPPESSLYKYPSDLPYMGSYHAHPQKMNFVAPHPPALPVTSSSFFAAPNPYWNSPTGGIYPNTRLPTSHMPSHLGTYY
Method in brief: as §1

ELF1 = ELF1 (Homo sapiens, UniProt P32519 1-619)
Sequence of ELF1 (P32519 whole entry): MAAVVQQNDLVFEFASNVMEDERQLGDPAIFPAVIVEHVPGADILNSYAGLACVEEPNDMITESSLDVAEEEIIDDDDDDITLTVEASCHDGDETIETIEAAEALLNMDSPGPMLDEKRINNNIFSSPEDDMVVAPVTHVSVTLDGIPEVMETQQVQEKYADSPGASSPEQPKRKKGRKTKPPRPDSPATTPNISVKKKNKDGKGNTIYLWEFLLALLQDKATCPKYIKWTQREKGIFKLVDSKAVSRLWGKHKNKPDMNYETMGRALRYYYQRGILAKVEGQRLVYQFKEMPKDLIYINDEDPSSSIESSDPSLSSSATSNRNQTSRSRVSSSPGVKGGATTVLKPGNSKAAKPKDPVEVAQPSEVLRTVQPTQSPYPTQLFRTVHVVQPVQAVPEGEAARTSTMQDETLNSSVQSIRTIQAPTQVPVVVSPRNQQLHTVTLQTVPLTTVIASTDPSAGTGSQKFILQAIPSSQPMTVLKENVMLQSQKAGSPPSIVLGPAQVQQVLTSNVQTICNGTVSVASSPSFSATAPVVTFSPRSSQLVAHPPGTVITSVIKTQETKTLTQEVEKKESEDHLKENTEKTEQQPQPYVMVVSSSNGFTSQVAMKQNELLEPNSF
Method in brief: as §1

EHF = biological target: T5, EHF (Homo sapiens, UniProt Q9NZC4 1-300)
T5 sequence: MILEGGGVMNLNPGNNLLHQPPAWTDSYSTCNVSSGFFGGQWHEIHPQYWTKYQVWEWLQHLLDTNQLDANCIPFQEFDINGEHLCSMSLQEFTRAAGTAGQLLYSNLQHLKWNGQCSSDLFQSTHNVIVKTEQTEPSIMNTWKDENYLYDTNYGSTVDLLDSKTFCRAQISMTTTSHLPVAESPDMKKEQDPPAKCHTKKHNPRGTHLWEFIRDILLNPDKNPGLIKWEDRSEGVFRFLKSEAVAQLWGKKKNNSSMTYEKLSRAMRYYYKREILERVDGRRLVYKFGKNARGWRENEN
Method in brief: as §1

SPI1 = SPI1 (Homo sapiens, UniProt P17947 1-270)
Method in brief: as §1

SPIB = SPIB (Homo sapiens, UniProt Q01892 1-262)
Sequence of SPIB (Q01892 whole entry): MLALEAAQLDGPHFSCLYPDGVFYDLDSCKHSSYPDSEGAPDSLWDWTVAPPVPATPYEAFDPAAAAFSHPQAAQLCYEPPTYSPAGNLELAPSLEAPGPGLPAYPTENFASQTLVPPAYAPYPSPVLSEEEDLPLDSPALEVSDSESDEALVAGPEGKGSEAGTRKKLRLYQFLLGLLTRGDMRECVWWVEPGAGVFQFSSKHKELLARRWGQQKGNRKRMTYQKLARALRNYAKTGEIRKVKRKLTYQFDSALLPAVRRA
Method in brief: as §1

ELK3 = biological target: T6, ELK3 (Homo sapiens, UniProt P41970 1-407)
T6 sequence: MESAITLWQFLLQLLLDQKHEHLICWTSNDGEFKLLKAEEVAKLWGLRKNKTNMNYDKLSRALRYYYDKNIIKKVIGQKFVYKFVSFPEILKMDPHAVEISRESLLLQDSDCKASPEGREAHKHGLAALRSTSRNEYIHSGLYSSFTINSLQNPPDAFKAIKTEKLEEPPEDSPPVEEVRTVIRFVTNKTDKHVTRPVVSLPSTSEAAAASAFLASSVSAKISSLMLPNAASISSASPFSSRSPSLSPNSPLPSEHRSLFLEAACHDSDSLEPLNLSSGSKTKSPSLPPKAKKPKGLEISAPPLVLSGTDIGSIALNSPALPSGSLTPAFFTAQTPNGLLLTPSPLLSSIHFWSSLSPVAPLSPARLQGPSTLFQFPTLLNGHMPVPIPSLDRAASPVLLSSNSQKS
Method in brief: as §1

FEV = biological target: T7, FEV (Homo sapiens, UniProt Q99581 1-238)
T7 sequence: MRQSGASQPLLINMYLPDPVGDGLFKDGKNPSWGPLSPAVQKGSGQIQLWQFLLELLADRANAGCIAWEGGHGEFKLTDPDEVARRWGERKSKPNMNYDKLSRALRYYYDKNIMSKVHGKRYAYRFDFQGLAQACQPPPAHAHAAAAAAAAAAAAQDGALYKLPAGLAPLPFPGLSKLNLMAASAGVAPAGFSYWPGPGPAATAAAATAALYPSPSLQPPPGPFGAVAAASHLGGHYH
Method in brief: as §1

ETV5 = ETV5 (Homo sapiens, UniProt P41161 1-510)
Sequence of ETV5 (P41161 whole entry): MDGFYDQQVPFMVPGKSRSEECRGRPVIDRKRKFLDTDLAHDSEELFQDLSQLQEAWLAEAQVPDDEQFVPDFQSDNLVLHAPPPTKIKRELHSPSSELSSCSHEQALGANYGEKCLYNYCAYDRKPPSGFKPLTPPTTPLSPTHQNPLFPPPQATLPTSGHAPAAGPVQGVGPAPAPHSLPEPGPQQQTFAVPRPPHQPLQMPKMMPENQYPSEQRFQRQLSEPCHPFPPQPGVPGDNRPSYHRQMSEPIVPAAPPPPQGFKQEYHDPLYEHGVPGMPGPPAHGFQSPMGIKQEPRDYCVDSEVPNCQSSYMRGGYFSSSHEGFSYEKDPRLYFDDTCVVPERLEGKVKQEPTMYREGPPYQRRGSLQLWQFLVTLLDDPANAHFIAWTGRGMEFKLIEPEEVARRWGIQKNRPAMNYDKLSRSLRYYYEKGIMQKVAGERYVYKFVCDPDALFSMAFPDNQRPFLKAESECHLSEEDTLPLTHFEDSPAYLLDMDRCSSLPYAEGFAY
Method in brief: as §1

SPIC = biological target: T8, SPIC (Homo sapiens, UniProt Q8N5J4 1-248)
T8 sequence: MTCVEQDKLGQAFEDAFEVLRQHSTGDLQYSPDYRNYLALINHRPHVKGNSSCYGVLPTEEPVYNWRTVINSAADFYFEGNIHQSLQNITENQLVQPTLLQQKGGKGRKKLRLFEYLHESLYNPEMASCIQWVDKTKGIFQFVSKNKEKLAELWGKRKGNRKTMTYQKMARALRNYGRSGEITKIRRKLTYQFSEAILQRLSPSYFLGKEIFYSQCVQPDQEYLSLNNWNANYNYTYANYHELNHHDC
Method in brief: as §1

ELF4 = ELF4 (Homo sapiens, UniProt Q99607 1-663)
Sequence of ELF4 (Q99607 whole entry): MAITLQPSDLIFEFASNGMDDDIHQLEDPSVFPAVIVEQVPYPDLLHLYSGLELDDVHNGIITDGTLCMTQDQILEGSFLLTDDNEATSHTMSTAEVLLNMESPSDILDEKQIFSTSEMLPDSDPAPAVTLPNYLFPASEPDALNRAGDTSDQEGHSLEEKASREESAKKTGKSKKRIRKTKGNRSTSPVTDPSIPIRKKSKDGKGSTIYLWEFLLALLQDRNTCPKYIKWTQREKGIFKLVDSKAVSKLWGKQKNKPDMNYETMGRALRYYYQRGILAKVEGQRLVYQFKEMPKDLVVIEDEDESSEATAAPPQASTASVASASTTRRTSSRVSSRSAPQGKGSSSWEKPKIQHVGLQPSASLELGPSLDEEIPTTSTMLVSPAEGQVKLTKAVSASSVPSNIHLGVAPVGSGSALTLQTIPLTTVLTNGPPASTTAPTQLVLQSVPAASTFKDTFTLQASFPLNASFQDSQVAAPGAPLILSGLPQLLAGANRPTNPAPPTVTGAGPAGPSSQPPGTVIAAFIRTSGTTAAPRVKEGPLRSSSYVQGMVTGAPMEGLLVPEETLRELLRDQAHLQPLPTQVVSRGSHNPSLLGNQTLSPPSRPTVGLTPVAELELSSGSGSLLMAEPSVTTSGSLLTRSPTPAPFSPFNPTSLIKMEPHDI
Method in brief: as §1

ELK4 = biological target: T9, ELK4 (Homo sapiens, UniProt P28324-2 1-405)
T9 sequence: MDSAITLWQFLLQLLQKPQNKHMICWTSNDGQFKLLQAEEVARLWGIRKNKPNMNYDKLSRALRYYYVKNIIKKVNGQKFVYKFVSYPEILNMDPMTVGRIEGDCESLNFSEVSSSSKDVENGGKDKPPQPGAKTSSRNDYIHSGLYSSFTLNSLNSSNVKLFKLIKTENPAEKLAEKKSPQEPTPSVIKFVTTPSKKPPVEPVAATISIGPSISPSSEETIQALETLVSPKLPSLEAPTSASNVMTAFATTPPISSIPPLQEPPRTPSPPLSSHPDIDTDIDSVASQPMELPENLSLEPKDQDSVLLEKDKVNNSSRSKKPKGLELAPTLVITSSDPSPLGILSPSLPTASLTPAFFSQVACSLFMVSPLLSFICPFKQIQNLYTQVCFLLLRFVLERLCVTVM
Method in brief: as §1

ETV2 = biological target: T10, ETV2 (Homo sapiens, UniProt O00321 1-342)
T10 sequence: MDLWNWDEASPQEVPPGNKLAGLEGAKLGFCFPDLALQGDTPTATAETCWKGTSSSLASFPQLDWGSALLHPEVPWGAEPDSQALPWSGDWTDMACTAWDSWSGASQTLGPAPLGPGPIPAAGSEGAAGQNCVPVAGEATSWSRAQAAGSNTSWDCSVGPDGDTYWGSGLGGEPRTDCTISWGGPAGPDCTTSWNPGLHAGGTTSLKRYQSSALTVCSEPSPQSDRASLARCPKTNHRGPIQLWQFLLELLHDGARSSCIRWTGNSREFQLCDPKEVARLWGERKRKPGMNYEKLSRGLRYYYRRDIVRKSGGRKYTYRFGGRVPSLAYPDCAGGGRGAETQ
Method in brief: as §1

ELF3 = biological target: T11, ELF3 (Homo sapiens, UniProt P78545 1-371)
T11 sequence: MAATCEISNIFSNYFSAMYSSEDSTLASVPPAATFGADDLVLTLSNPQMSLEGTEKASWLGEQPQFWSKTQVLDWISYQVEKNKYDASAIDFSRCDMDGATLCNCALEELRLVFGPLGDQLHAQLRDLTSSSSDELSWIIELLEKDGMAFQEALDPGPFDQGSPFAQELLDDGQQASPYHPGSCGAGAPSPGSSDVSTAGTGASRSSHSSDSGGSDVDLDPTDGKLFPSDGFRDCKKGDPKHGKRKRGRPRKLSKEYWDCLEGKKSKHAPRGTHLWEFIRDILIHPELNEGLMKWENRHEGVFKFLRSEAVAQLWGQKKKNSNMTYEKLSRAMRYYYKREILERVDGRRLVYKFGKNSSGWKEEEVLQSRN
Method in brief: as §1

ETV1 = ETV1 (Homo sapiens, UniProt P50549 1-477)
Sequence of ETV1 (P50549 whole entry): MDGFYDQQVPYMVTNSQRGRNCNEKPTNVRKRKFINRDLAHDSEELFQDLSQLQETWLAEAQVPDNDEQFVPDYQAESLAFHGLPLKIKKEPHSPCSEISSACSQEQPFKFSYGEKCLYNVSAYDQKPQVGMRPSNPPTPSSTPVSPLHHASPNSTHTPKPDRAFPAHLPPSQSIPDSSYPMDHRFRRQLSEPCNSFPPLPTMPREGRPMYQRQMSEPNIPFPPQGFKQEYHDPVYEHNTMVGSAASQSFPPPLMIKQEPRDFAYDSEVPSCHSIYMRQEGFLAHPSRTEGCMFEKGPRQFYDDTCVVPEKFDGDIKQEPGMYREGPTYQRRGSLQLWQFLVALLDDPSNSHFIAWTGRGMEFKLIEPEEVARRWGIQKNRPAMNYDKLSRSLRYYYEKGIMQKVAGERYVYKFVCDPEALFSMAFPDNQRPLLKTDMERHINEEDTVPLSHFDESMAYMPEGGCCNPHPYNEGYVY
Method in brief: as §1

| Sequence | binding signal (FLI1) | binding signal (ELK1) | binding signal (GABPA) | binding signal (ERG) | binding signal (ELF1) | binding signal (EHF) | binding signal (SPI1) | binding signal (SPIB) | binding signal (ELK3) | binding signal (FEV) | binding signal (ETV5) | binding signal (SPIC) | binding signal (ELF4) | binding signal (ELK4) | binding signal (ETV2) | binding signal (ELF3) | binding signal (ETV1) |
| --- | --- | --- | --- | --- | --- | --- | --- | --- | --- | --- | --- | --- | --- | --- | --- | --- | --- |
| CACCCG | 1.14 fold enrichment (6-mer frequency, TF over GST control) | 1.24 fold enrichment (6-mer frequency, TF over GST control) | 1.18 fold enrichment (6-mer frequency, TF over GST control) | 1.21 fold enrichment (6-mer frequency, TF over GST control) | 1.2 fold enrichment (6-mer frequency, TF over GST control) | 1.2 fold enrichment (6-mer frequency, TF over GST control) | 1.12 fold enrichment (6-mer frequency, TF over GST control) | 1.28 fold enrichment (6-mer frequency, TF over GST control) | 1.17 fold enrichment (6-mer frequency, TF over GST control) | 1.16 fold enrichment (6-mer frequency, TF over GST control) | 1.21 fold enrichment (6-mer frequency, TF over GST control) | 1.17 fold enrichment (6-mer frequency, TF over GST control) | 1.18 fold enrichment (6-mer frequency, TF over GST control) | 1.29 fold enrichment (6-mer frequency, TF over GST control) | 1.2 fold enrichment (6-mer frequency, TF over GST control) | 1.16 fold enrichment (6-mer frequency, TF over GST control) | 1.14 fold enrichment (6-mer frequency, TF over GST control) |
| TGCATG | 1.12 fold enrichment (6-mer frequency, TF over GST control) | 1.09 fold enrichment (6-mer frequency, TF over GST control) | 1.13 fold enrichment (6-mer frequency, TF over GST control) | 1.13 fold enrichment (6-mer frequency, TF over GST control) | 1.15 fold enrichment (6-mer frequency, TF over GST control) | 1.15 fold enrichment (6-mer frequency, TF over GST control) | 1.02 fold enrichment (6-mer frequency, TF over GST control) | 1.14 fold enrichment (6-mer frequency, TF over GST control) | 1.14 fold enrichment (6-mer frequency, TF over GST control) | 1.04 fold enrichment (6-mer frequency, TF over GST control) | 1.15 fold enrichment (6-mer frequency, TF over GST control) | 1.27 fold enrichment (6-mer frequency, TF over GST control) | 1.08 fold enrichment (6-mer frequency, TF over GST control) | 1.05 fold enrichment (6-mer frequency, TF over GST control) | 1.08 fold enrichment (6-mer frequency, TF over GST control) | 1.02 fold enrichment (6-mer frequency, TF over GST control) | 1.06 fold enrichment (6-mer frequency, TF over GST control) |
